# Pf apPOL block = Pf-apPOL DNA polymerase inhibition; AID 1794808; inhibition, % at 10 µM; actives 0.25% (n = 210,000); Recombinant Pf-apPOL, molecular beacon fluorescence, 1.5 h
# mHTT CaM bind = inhibitors of human mutant huntingtin-calmodulin interaction | AID 1671202 | P42858 | AlphaScreen His-mHTT/GST-CaM binding, luminescence | actives 3.6% (n = 190,000) | inhibition, % at 15 µM
# A number is an active result; i = inactive; nt = not tested or not shown; ! = not active in a repeat. The entries come from a sample that favours hits as a whole. No stated cut-off is given here; in the data, active means inhibition above about 50%; inactive means the rest.
SMILES,Pf apPOL block,mHTT CaM bind
Cc1ccnc(N2CCCC(C(=O)N3CCN(c4cc(Cl)ccc4C)CC3)C2)n1 (stereo not drawn),i,90
COc1ccc(OC)c(NC(=O)CCN2CCCC2)c1,i,i
O=C(CN1CCOCC1)N1N=C(c2ccc(F)cc2)CC1c1ccccc1F (stereo not drawn),i,i
CC(=O)NC1=NN(C(C)=O)C(c2ccc(OCc3ccccc3)c(OCc3ccccc3)c2)S1 (stereo not drawn),i,i
COc1cccc(N2CC(C(=O)O)CC2=O)c1 (stereo not drawn),i,i
NC(=O)CSc1ccc(-c2ccccn2)nn1,i,100
CN(C)c1ccc(CNc2ccc(-c3nc(-c4ccc(F)cc4)no3)cn2)cc1,i,i
CN(CC(=O)NC1CCCCCC1)S(=O)(=O)c1ccc2[nH]c3c(c2c1)CCCC3,i,59
COc1ccccc1C(=O)N1CCCC(COc2ccc(C(=O)NC(C)C)cc2)C1 (stereo not drawn),i,i
Cc1ccc(S(=O)(=O)N2CCC(CN3CCCC(C)C3)CC2)cc1Cl (stereo not drawn),i,i
O=c1c2ccccc2c(-c2ccccc2)nn1-c1cc(N2CCN(CCO)CC2)ccc1[N+](=O)[O-],i,i
CC(=O)c1ccc2c(c1)C1C=CCC1C(c1ccc(Cl)cc1Cl)N2 (stereo not drawn),i,i
CN(CC(=O)NCc1cccnc1)S(=O)(=O)c1ccc2[nH]c3c(c2c1)CCCC3,i,i
O=C(c1ccc(-c2cccnc2)nc1)N1CCN(c2ccc(F)cc2)CC1,i,i
CC(C)C1C(=O)N(Cc2cn(Cc3ccco3)nn2)CCS(=O)(=O)N1Cc1ccc(-c2ccc(Cl)cc2)cc1 (stereo not drawn),i,i
OCCCc1nc2ccccc2n1CCCOc1ccccc1,i,i
CC(C)(C)C(=O)N1CCCC1c1nc2cc(-c3ccccc3)ccc2o1 (stereo not drawn),i,i
COc1ccc(C2CC3(C)CC(=O)C2C(C#N)(C#N)C3(C#N)C#N)cc1 (stereo not drawn),i,79
COc1ccc(CN2CCc3nc(N4CCN(c5cccc(OC)c5)CC4)ncc3C2)cc1,i,74
Nc1ccc2c(c1)OC1(CCCC1)O2,i,60!
CC(C)(C)c1ccc(-c2cc(=O)[nH]c(=O)o2)cc1,i,nt
CN1CCC(N(C)C(=O)c2cc3c(-c4ccccc4)nn(-c4ccccc4)c3s2)CC1,i,100
COc1ccc2oc(=O)c(C(=O)Nc3c(F)cccc3F)cc2c1,i,i
Cc1ccccc1Cc1c(C)nc2c(C(=O)NCCc3ccccc3)cnn2c1C,i,51.0
Clc1ccc(-c2nnc(SCCC3OCCCO3)o2)c(Cl)c1,i,i
SMILES,Pf apPOL block,mHTT CaM bind
Cc1ccccc1S(=O)(=O)N1CCc2c(c(COCc3ccccc3)nn2C)C1,i,60
COc1ccc(Cl)cc1NC(=O)c1c(NCc2cccnc2)sc2c1CCCC2,i,79
CC1(C)Cc2c(sc3nc(SCC(=O)O)n(-c4ccccc4)c(=O)c23)CO1,i,i
O=C(NCc1ccc(N2CCCC2)cc1)c1ccc(N2CCNC(c3ccccc3)C2)nc1 (stereo not drawn),i,79.4
O=C(c1n[nH]c2c1CCCC2)N1CCCC2(C1)Nc1ccccc1NC2=NC1CCCC1 (stereo not drawn),i,92
CCCCCCN1C[C@@H](n2cc(C3CC3)nn2)[C@H](O)C[C@@H]1c1ccc(OC)cc1,i,i
CN(Cc1ccccc1)c1nc2c(c(=O)n(C)c(=O)n2C)n1CC(O)CO (stereo not drawn),i,i
COc1ccc(NC(=O)c2ncn[nH]2)cc1,i,i
CC[C@@]1(O)C(=O)OCc2c1cc1n(c2=O)Cc2cc3c(CN(C)C)c(O)ccc3nc2-1,84,nt
Cc1ccc(S(=O)(=O)NCCC2CCN(C(=O)c3ccc(F)cc3)CC2)cc1C,i,i
CCCn1c(C2CCN(C(=O)Nc3cc(C)cc(C)c3)C2)nc2cccnc21 (stereo not drawn),i,i
CN(C)c1ccc(CN2CCc3nc(Nc4ccc5c(c4)OCCO5)ncc3C2)cc1,i,i
Brc1ccc2c(c1)c1c3n2CCNC3CCC1 (stereo not drawn),i,75.0
NN1C(=O)CSC1=S,nt,i
CCc1ccc(N(CC(=O)N2CCCC2)S(=O)(=O)c2ccccc2)cc1,i,i
Cc1ccccc1C(=O)NC1CCc2[nH]c3ccc(Br)cc3c2C1 (stereo not drawn),i,99.5
O=C1C(N2CCCN(S(=O)(=O)C3CC3)CC2)CCN1Cc1ccccc1 (stereo not drawn),i,i
Cc1cccc(Nc2nc(-c3c(C)nc4ncccn34)cs2)c1,i,77
COc1cc2c(cc1OC)C(C(=O)Nc1ccc(F)cc1)C1c3ccccc3CCN1C2=O (stereo not drawn),i,i
C=CCn1cnc2c1c(=O)n(CC)c(=O)n2-c1cccc(Cl)c1,i,i
CCS(=O)(=O)c1ccc(CC(=O)Nc2nnc(-c3ccccc3Cl)o2)cc1,i,68
COc1cccc(S(=O)(=O)N2CC3CC(NC(=O)c4cccs4)C2C3)c1 (stereo not drawn),i,i
Cc1sc2ccn(C)c(=O)c2c1C(=O)N1CCCCCC1,i,i
O=C(O)c1ccc(N=Cc2cc(Br)ccc2O)cc1,i,i
O=C(c1ccccc1)N1CCCCC1c1nncn1CC1CC1 (stereo not drawn),i,i
SMILES,Pf apPOL block,mHTT CaM bind
CC(C)Cc1ccc(CN2C(C(C)C)C(=O)N(Cc3cn(CCC4OCCO4)nn3)CCS2(=O)=O)cc1 (stereo not drawn),i,i
O=S(=O)(Nc1cccnc1)c1ccc2[nH]c3c(c2c1)CCCCC3,i,i
O=C(Nc1ccc2snnc2c1)N1CCCCCC1,i,i
O=C(Nc1nnc(-c2ccno2)o1)c1ccc2ncsc2c1,57,90
CCOC(=O)C(C)Sc1nnc(NC(=O)C2CC2)s1 (stereo not drawn),i,i
O=[N+]([O-])c1ccc2c(c1)oc1ccc(S(=O)(=O)NC3CCCCC3)cc12,nt,i
O=C1C2=C(Nc3ccccc3SC2c2ccccc2)c2ccccc21 (stereo not drawn),nt,73.5
CN(C)Cc1c(O)ccc2c(=O)c(Oc3ccc4ccccc4c3)c(C(F)(F)F)oc12,i,76
CC(=O)N1/C(=C/c2ccncc2)C(=O)c2ccccc21,i,i
O[C@H]1C[C@H](c2ccccc2)N(Cc2cccs2)C[C@@H]1n1cc(C2CC2)nn1,i,74.4
CCC(CO)NCC(O)CN1c2ccccc2Sc2ccccc21 (stereo not drawn),i,i
CCC(=O)N1CCc2c(c(COCc3ccc(C)cc3)nn2C)C1,i,i
COc1ccc(C2C(C#N)=C(N)Oc3n[nH]c(-c4cccs4)c32)c(OC)c1OC (stereo not drawn),i,i
CN(CC(=O)N1CCCC1)S(=O)(=O)c1ccc(Cl)cc1,51,i
COC(=O)c1ccc(S(=O)(=O)N2CCN(S(=O)(=O)C3CC3)CC2)cc1,i,i
CCOc1cc(/C=C2/C(=O)ON=C2C)ccc1OCc1ccc(Cl)cc1,i,i
CC(C)CNC(=O)C1CC(=O)N(CCc2c[nH]c3ccc(Cl)cc23)C1 (stereo not drawn),i,i
CC1=Nc2cc(C(=O)NCCN3CCOCC3)ccc2Sc2ccc(Cl)cc21,i,i
COc1ccc(OCC(=O)N2CCC(n3nc(-c4ccsc4)ccc3=O)CC2)cc1,i,88
O=C(O)c1ccc([N+](=O)[O-])c2c1NC(c1ccc([N+](=O)[O-])cc1)C1CC=CC21 (stereo not drawn),i,i
